Screening data as filed in PubChem.
ALDH1A1 block: ALDH1A1 (human) enzyme inhibition; P00352; Purified ALDH1A1, NADH fluorescence, propionaldehyde substrate; Potency, µM (titrated, usually from 75.3 µM), inactives show at the highest dose activity, negative = inhibition, usual class: inhibitors; 220,000 compounds, 7.3% hits; AID 1030;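 note: potency is the fitted concentration of half-maximal effect; plate controls were no enzyme wells and a reference inhibitor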
PNC assembly inh: blocks assembly of the perinucleolar compartment; 140,000 compounds, 3.1% hits; PC3M PTB-GFP, PNC prevalence imaging, 16 h; active compounds read low; AID 2417; activity change (PNC), negative = inhibition, % at 10 µM;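 active = readout at or below -70, meaning at least 70% loss of cells showing the perinucleolar compartment, a nuclear body marking cancer cells; inconclusive = readout between -30 and a set limit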;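 note: plate controls were DMSO wells for no effect and camptothecin positive control wells for full effect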
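PC3M cells stably expressing PTB-GFP, 750–1000 cells/well, treated 16 h at 37 °C with compound (23 nl of library stock), in duplicate. After paraformaldehyde fixation and Hoechst stain, imaged at 20x; PNC prevalence scored by image analysis.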
JMJD2E inh: JMJD2E (human) inhibition; AID 2147; B2RXH2; 230,000 compounds, 1.6% hits; Potency, µM (highest dose often 57.1 µM), inactives show at the highest dose activity change, negative = inhibition, hits mostly inhibitors; JMJD2E catalytic domain, FDH-coupled NADH fluorescence (FDH is formaldehyde dehydrogenase);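 note: potency is the fitted concentration of half-maximal effect; 0% = wells with enzyme and -100% = buffer wells without enzyme; nearly all actives have a fitted effect of over 50% in size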
Target sequence (B2RXH2 1-337 limits assumed): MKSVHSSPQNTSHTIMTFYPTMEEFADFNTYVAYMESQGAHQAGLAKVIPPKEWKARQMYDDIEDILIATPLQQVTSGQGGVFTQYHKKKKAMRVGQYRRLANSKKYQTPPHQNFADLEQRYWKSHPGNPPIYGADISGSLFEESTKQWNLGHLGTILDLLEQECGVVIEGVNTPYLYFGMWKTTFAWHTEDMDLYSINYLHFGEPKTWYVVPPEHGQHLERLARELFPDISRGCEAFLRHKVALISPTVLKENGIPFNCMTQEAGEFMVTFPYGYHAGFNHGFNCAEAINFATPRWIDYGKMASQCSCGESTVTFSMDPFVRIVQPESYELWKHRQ
HPGD inh: HPGD (human) dehydrogenase inhibition | AID 894 | 150,000 compounds, 4.3% hits | P15428 | Potency, µM, for the others: at the highest dose activity change, negative = inhibition, usual class: inhibitors | purified HPGD, NADH fluorescence kinetic, PGE2 substrate; note: potency is the fitted concentration of half-maximal effect
Target sequence (P15428 whole entry, looked up): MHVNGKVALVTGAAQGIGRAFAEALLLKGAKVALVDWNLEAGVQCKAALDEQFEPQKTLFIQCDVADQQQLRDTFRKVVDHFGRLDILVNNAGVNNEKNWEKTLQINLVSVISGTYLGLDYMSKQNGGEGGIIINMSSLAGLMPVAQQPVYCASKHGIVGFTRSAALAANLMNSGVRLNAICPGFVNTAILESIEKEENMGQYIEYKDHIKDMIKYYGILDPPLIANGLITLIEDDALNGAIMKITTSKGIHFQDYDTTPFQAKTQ
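20 nM HPGD preincubated 15 min at room temperature with compound in 50 mM Tris-HCl pH 8, 0.01% Tween 20. Started with 1 mM NAD+ and 30 uM prostaglandin E2; NADH fluorescence (360/450 nm) read 5 times over 30-s intervals, last minus first.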
* = called active by the depositor; ? = inconclusive; · = no result shown; [ ] = remark or other dose. Rows were chosen to be rich in hits. Some 11% of all compounds tested hit in one or more screens of this group. Unless noted, calls come from the whole dose curve; as a rule, active = well fitted inhibition curve with a large enough effect (not every such curve was filed as active); inconclusive = small, poorly fitted or top-dose-only effect, or another doubt; inactive = no such curve, though single readings can be large or run the other way. Unless noted, % is set by controls: 0 for no effect and ±100 for the full control effect.

SMILES	ALDH1A1 block	PNC assembly inh	JMJD2E inh	HPGD inh
CCCNC(=O)COC(=O)c1ccc(Cl)c(S(=O)(=O)N2CCCC2)c1	7.9µM*	15	-2%	-16%
COc1ccccc1OCC(=O)Nc1nonc1NC(=O)COc1ccccc1OC	5%	-18	2%	-8%
Cc1cccc(CNc2ccnc(-c3ccc(C(=O)N(C)C)cc3)n2)c1	?	·	2%	8.9µM*
Clc1ccc(-n2c(SC/C=C/c3ccccc3)nnc2-c2cccnc2)cc1	?	?	7%	-12%
O=C(Nc1ccc(N2CCOCC2)c(S(=O)(=O)Nc2cc(Cl)ccc2Cl)c1)c1cccnc1	·	·	-4%	·
COc1ccc(NCc2cc3cc(OC)ccc3[nH]c2=O)cc1	8.9µM*	-22	?	-17%
Cc1[nH]c2ccccc2c1C(=O)CSc1nc2ccccc2c(=O)n1-c1ccccc1F	0.56µM*	·	-14%	·
O=C(NC1CCN(Cc2ccccc2)CC1)c1ccc2c(c1)[nH]c(=O)n2Cc1ccc(F)cc1	1%	·	7%	·
O=C(NCCc1c[nH]c2ccccc12)c1cc2sccc2n1Cc1ccccc1	?	-8	-1%	-20%
O=C(O)c1cccc(NC(=S)N/N=C/c2ccccn2)c1	20µM*	·	?	·
Cc1c(C(=O)NCCSCc2ccccc2)cccc1[N+](=O)[O-]	3.2µM*	·	2%	·
Cn1c(=O)c2c(ncn2CC(COCc2ccccc2)OCc2ccccc2)n(C)c1=O (centres undefined)	·	·	3%	·
COc1ccccc1-n1cnnc1SCC(=O)Nc1cccc(S(=O)(=O)N2CCCCC2)c1	0.63µM*	?	12%	-12%
COc1ccccc1Nc1nnc(SCc2cc(=O)n3cc(C)ccc3n2)s1	-8%	26	3%	-25%
Cc1cccc(NC(=O)Cc2coc3ccc4ccccc4c23)n1	-4%	11	?	16µM*
Cc1ccc(C(=O)c2ccc(N3CCOCC3)c(F)c2)cc1	?	-5	-7%	28µM*
Cc1ccc(NC(=O)COC(=O)c2cc(Cl)cc(Cl)c2)c(Br)c1	15%	-21	9%	-6%
Cc1nc2ccccn2c1-c1csc(NCc2ccco2)n1	22µM*	15	?	?
COc1cc2[nH]c(=S)nc(NCc3cccs3)c2cc1OC	11µM*	·	4%	·
Cc1cccn2c(CN(C)C3CCOC3)c(C(=O)N3CCCCC3)nc12 (centres undefined)	5%	·	-9%	·
COc1cc(/C=C2/NC(=O)N(CC(=O)Nc3ccc(C)cc3)C2=O)ccc1Oc1ccc([N+](=O)[O-])cn1	-1%	·	6%	·
CC(CCc1ccco1)NC(=O)c1cccc2c1C(=O)N(C1CCCCC1)C2 (centres undefined)	?	·	6%	·
CCOc1ccc2nc(SC3CC(=O)N(c4cccc(OC)c4)C3=O)sc2c1 (centres undefined)	20µM*	?	-18%	-16%
CCn1c(=O)c(-[n+]2ccccc2)c(O)c2ccccc21	25µM*	-3	-22%	-7%
O=C(O)c1cccc(N2C(=O)/C(=C/c3ccc(SCc4ccc(Cl)cc4)o3)SC2=S)c1	25µM*	·	22µM*	·
SMILES	ALDH1A1 block	PNC assembly inh	JMJD2E inh	HPGD inh
C[C@H]1Cc2c(COc3ccccc3)nc3c(c2CO1)CN(C(=O)c1ccco1)CC3	2%[13.5 µM]	·	0%[11.4 µM]	-7%
c1ccc(-c2nnn(CCN3CCCCC3)n2)cc1	-3%[13.5 µM]	·	·	-11%
O=C(OC1CCOC1=O)c1cc(-c2ccc(Br)cc2)nc2ccccc12 (centres undefined)	?	-119*	?	-59%
CC1(c2ccccc2)NC(=S)N2C1NC(=S)N2c1ccccc1 (centres undefined)	32µM*	?	-5%	-2%
CCC(CC)C(=O)N(c1ccc(F)cc1)C1C=CS(=O)(=O)C1 (centres undefined)	1%	1	7%	4%
O=C(/C(=N\Nc1ccc(Br)cc1)Sc1nnnn1-c1ccccc1)c1ccccc1	1.6µM*	79	-28%	-9%
COc1ccc(OCC(=O)N2CCc3c([nH]c4ccccc34)C2c2ccccn2)cc1 (centres undefined)	0.45µM*	·	-4%	·
Cc1nc(NCc2ccccc2)c2nc(-c3ccccc3)n(C(C)CN(C)C)c2n1 (centres undefined)	?	·	?	-22%
COc1ccc(-n2ccnc2SCC(=O)NCc2ccc(F)cc2)c(OC)c1	10%	·	0%	·
CNC(=O)c1cc2cccc(OC)c2oc1=O	-14%	?	-23%	-11%
CC(C)Cn1c(Br)nc2c1c(=O)n(CCC#N)c(=O)n2C	-5%	-123*	0%	18µM*
COc1cc(C)nc(N2CCCC(C(=O)Nc3cccc(Cl)c3Cl)C2)n1 (centres undefined)	6%	-87*	1%	-10%
[N-]=[N+]=Nc1nc2c(N)ncnc2n1C1OC(CO)C(O)C1O (centres undefined)	3%	·	-8%	-10%
O[C@@H](c1cc(-c2ccc(Cl)cc2)nc2ccccc12)C1CCCCN1 (some centres undefined)	3%[13.5 µM]	·	·	-5%
CN(C)Cc1ccccc1-c1cncnc1NCc1cccs1	-8%	·	0%	-14%
O=C(N/N=C/c1cccs1)c1ccc(NC(=O)c2ccccc2Cl)cc1	?	-30	2%	·
O=C(NNS(=O)(=O)c1ccccc1)c1cc2cc3ccccc3nc2s1	8%	-106*	8%	?
O=C(OCC(=O)N1CCN(c2ccccc2)CC1)c1ccc2ccccc2n1	8.9µM*	3	0%	-7%
COc1cc(/C=C(\C#N)C(=O)NC(C)C)ccc1OCc1ccc(C(=O)O)cc1	?	·	-29%	·
CC(C)C(NC(=O)c1ccc(F)cc1)C(=O)NCC1CCCO1 (centres undefined)	-3%	·	1%	·
COc1cc(/C=N/Nc2ccc(F)cc2F)cc(OC)c1O	?	65	7.9µM*	-29%
CC(C)CNC(=O)c1ccccc1NC(=O)c1ccc(CSc2ccccc2)cc1	4%	-17	?	?
O=C(C[n+]1cccc(NC(=O)c2ccccc2)c1)c1cccc([N+](=O)[O-])c1	9.5µM*	·	5%	·
COc1ccc(C(=O)N2CCN(Cc3cn[nH]c3-c3ccc(OC)cc3F)CC2)cc1	1µM*	·	1%	·
COc1ccc(/C=N/n2c(-c3ccc(C)cc3)n[nH]c2=S)cc1OC	·	·	-10%	·
SMILES	ALDH1A1 block	PNC assembly inh	JMJD2E inh	HPGD inh
O=C(c1ccc2ccccc2c1)N1CCN(c2ccc(C(F)(F)F)cn2)CC1	16µM*	10	-14%	-21%
COc1ccc(CC(=O)Nn2c(-c3ccccc3)nc3ccccc3c2=O)cc1	1µM*	?	1%	-1%
CN1C(=O)/C(=C/c2ccc(-c3ccccc3[N+](=O)[O-])o2)SC1=Nc1ccc(Cl)c(C(=O)O)c1	13µM*	?	0%	14µM*
Cc1ccc(OCCn2cc(/C=N/NC(=O)c3ccncc3)c3ccccc32)cc1	-9%	?	-4%	-9%
O=C(NN1C(=O)c2ccccc2C1=O)C1C2CCCCC21 (centres undefined)	?	27	-3%	-9%
Cc1ccc(NC(=S)N(CCN(C)C)Cc2cc3cc(C)cc(C)c3[nH]c2=O)cc1	13%	-116*	11%	-4%
